Test results reported in PubChem BioAssay AID448 (National Center for Advancing Translational Sciences (NCATS), 2006).
About 45 (0.07%) of roughly 65,000 compounds were called active. A selection follows. Unmarked numbers belong to inactive results. Calls follow the shape of the full dose curve.

Each compound was assayed on Schistosoma mansoni peroxiredoxin 2 (Prx2) (assay: Schistosoma Mansoni Peroxiredoxins (Prx2)). Settings: S. mansoni Prx2 activity coupled to TGR/GSH (TGR is thioredoxin glutathione reductase), NADPH fluorescence loss, qHTS.
Text: NIH Molecular Libraries Screening Centers Network [MLSCN]
NIH Chemical Genomics Center [NCGC]
David Williams [Illinois State University]
Schistosoma mansoni, a causative agent of schistosomiasis, resides in the bloodstream of their host up to 30 years without being eliminated by the host immune attack. One proposed survival mechanism is the production of an antioxidant "firewall" that neutralizes the oxidative assault of the host's immune attack. Schistosoma mansoni peroxiredoxins (Prx) are important parasite antioxidant proteins that play a crucial role in redox balance mechanisms. […] First, the proteins are essential for the parasite survival. […] Third, the protein(s) is amenable for study at the molecular level and can be produced in bacteria in large quantities, in soluble and active form. Inhibition of Prx activity was screened in a coupled-enzyme format with reducing equivalents being transferred from NADPH to […] intermediate via thioredoxin/glutathione reductase (TGR)-catalyzed reaction, then from thioredoxin to hydrogen peroxide via Prx-catalyzed electron transfer. A decrease in the fluorescence intensity of NADPH was used to measure the enzyme activity. Purified S. mansoni TGR and Prx were provided by Professor David L. Williams, Illinois State University.
NCGC Assay Protocol Summary:
100 mM phosphate buffer, pH 7.4, 10 mM EDTA, 0.01% Tween-20.
100 uM NADPH/25 nM TGR/700 uM GSH/50 nM Prx2 mixture in columns 1, 2, 5-48. Titration of control potassium antimonyl tartrate (PAT, from 1 mM, then 1:5) pin-transferred to lower half of column 2. Column 1 and upper half of column 2 are neutral (100% activity).
Three uL of reagents were dispensed to 1536-well Greiner black plates. Compounds and controls (20 nL) were transferred via Kalypsys PinTool. The plates were incubated for 15 min at room temperature, and then a 1 uL aliquot of 400 uM NADPH/700 uM GSH was added, immediately followed by a 1uL aliquot of 2.5 mM H2O2 (to start the reaction). The plate was transferred to ViewLux (Perkin-Elmer) High-throughput CCD imager where kinetic measurements (every 30 sec, for a total of 8 min) of NADPH fluorescence were taken using 365 nm excitation/450 nm emission filter set. During dispense, enzyme-containing reagent bottles were kept submerged into 4 deg C water bath to minimize degradation.
Keywords: NIH Roadmap, MLSCN, MLI, MLSMR, David Williams, Peroxyredoxin, Schistosoma mansoni, prx2, prx, , qHTS, NCGC
Potency is read from the fitted curve at half-maximal effect.

| Structure (SMILES) | Potency [µM] |
| --- | --- |
| CN(C)C(=O)c1ccc(-c2cncnc2NC2CCNCC2)cc1 | > 57 |
| COc1ccc(Br)c2c1C[C@H](C(=O)O)CC2 | > 57 |
| COC(=O)[C@@H]1[C@H]2C[C@H]3c4[nH]c5cc(OC)ccc5c4CCN3C[C@@H]2C[C@@H](OC(=O)c2cc(OC)c(OC)c(OC)c2)[C@@H]1OC | > 57 |
| O=C(c1ccc(F)cc1)C1CCN(CCCCc2ccccc2)CC1 | > 57 |
| Cc1ccnc(N)c1 | > 25.6 |
| COc1ccccc1CNc1cc(-c2ccccc2CN(C)C)ncn1 | > 57 |
| O=C(NCc1ccccc1)[C@H]1C[C@@H]1[C@H](NP(=O)(c1ccccc1)c1ccccc1)c1ccccc1 | > 57 |
| COc1ccccc1-c1nc(NCCNC(C)=O)c2ccccc2n1 | > 57 |
| O=C(c1cccc(F)c1)N1CCC2(CCCN(Cc3ccncc3)C2)CC1 | > 57 |
| O=c1cc(-c2ccccc2)[nH]c2nc(Cl)ccc12 | > 57 |
| O=c1cc(-c2ccc(O)c(O)c2)oc2cccc(O)c12 | > 57 |
| CC(C)C[C@@H](CC(=O)N[C@@H](CCC(=O)O)CC(=O)O)NC(=O)[C@@H]1CCCC[C@H]1NC(=O)C[C@@H](NC(=O)C[C@H](Cc1c[nH]c2ccccc12)NC(=O)[C@@H]1CCCC[C@H]1N)C(C)C | > 57 |
| C[N+]1(CCN=C=NC2CCCCC2)CCOCC1 | > 57 |
| O=C(c1cc(C(F)(F)F)cc(C(F)(F)F)c1)N1CCC2(CC1)CN(c1ccncc1)C2 | > 57 |
| O=C(c1csnn1)N1CCC[C@@]2(CCN(Cc3nccs3)C2)C1 | > 57 |
| COC(=O)[C@@]1(Cc2ccc(F)cc2)[C@H]2c3cc(C(=O)N4CCCC4)n(Cc4ccc(OC(F)(F)F)cc4)c3C[C@H]2CN1C(=O)c1ccccc1 | > 57 |
| CC[C@]1(C)CC(=O)NC1=O | > 57 |
| Cn1cc(-c2nc3cnc(N4CCNCC4)nc3n(CCC#N)c2=O)c2ccccc21 | > 57 |
| O=C(O)c1ccc(C(=O)c2ccccc2C(=O)O)cc1C(=O)O | > 57 |
| O=C1c2ccccc2C(=O)N1CCCSc1ccccc1 | > 57 |
| O=C(O)COc1c(Cl)cc(Cl)c2cccnc12 | > 57 |
| COc1cccc(Cn2c(=O)c(-c3cc(F)cc(F)c3)nc3cnc(OC)nc32)c1 | > 57 |
| CCC[C@@H]1C[C@@]1(CCC)C(NC(=O)c1ccc(-c2ccccc2)cc1)c1cccc(Cl)c1 (stereo not given in full) | > 57 |
| COc1cccc(-c2nc(Nc3ccncc3)c3ccccc3n2)c1 | > 57 |
| Clc1ccc(C(c2ccc(Cl)cc2)n2cc[n+](C[C@@H](OCc3ccc(Cl)cc3Cl)c3ccc(Cl)cc3Cl)c2)cc1 | > 57 |
| CC(=O)N1CCC2(CC1)CCN(c1ccncc1)CC2 | > 57 |
| CCOc1ccc(N=NS(=O)(=O)O)cc1 | > 57 |
| NCCNCC1CCNCC1 | > 57 |

| Structure (SMILES) | Potency [µM] |
| --- | --- |
| CN(C)c1cc2c(Nc3ccc4c(cnn4Cc4ccccc4)c3)ncnc2cn1 | > 57 |
| C[C@@H]1CC[C@H]2[C@H](C)[C@H]3[C@H](C[C@H]4[C@@H]5CC=C6C[C@@H](O)CC[C@@]6(C)[C@@H]5C[C@@H](O)[C@]34C)N2C1 | > 57 |
| CCNc1ncc2nc(CCc3ccccc3)c(=O)n(-c3ccc(OC)cc3)c2n1 | > 57 |
| Oc1c(Br)cc(CN(Cc2cc(Br)c(O)c(Br)c2)C2CCCCC2)cc1Br | > 57 |
| COc1ccc(-n2c(=O)c(C)nc3cnc(N4CCOCC4)nc32)cc1 | > 57 |
| C[C@@H](N)[C@@H](C)Cc1ccccc1 | > 57 |
| CN1CCN2c3ccccc3Cc3ccccc3[C@@H]2C1 | > 57 |
| CNc1nc(-c2ccccc2OC)nc2ccccc12 | > 57 |
| O=C(Nc1ccccc1)N[C@H]1C[C@H](C(=O)O)Nc2cc(Cl)cc(Cl)c21 | > 57 |
| COc1ccc(C(=O)N/N=C2/C(=O)c3c(C)cc(C)cc3CC2(C)C)cc1 | > 57 |
| N#Cc1cc2[nH]c(=O)c(=O)[nH]c2cc1[N+](=O)[O-] | > 25.6 |
| c1cncc(CNc2ccnc(-c3ccc4c(c3)OCO4)n2)c1 | > 57 |
| O=C(c1csnn1)N1CCC2(CCN(Cc3nccs3)CC2)CC1 | > 57 |
| COCCNc1ncnc2ccc(-c3ccccc3CN(C)C)cc12 | > 57 |
| O=c1c(-c2ccc(F)cc2)nc2cnc(N3CCOCC3)nc2n1-c1ccccc1 | > 11.4 |
| CC(=O)/C(=N\N=C(N)N)c1ccccc1 | > 57 |
| COCCn1c(=O)c(-c2ccccc2)nc2cnc(N3CCOCC3)nc21 | > 57 |
| CN(C)c1ncc2nc(-c3ccc(F)cc3)c(=O)n(Cc3ccc(F)cc3)c2n1 | > 57 |
| O=C1NC(=O)[C@@](Cc2ccccc2)(c2cccnc2)N1 | > 57 |
| N#Cc1cccc(-c2ccc3ncnc(NCc4cccs4)c3c2)c1 | > 57 |
| O=C(Oc1ccc2c(c1)CN(Cc1ccccc1)CO2)c1ccccc1 | > 57 |
| O=C(O)c1nn(-c2ccc(Cl)cc2)c2c1C(=O)c1ccccc1C2=O | > 57 |
| O=C(O)c1c(Br)c(Br)c(Br)c(Br)c1C1c2ccc(O)cc2Oc2cc(O)ccc21 | > 57 |
| c1ccc2c(Nc3ccncc3)nc(-c3ccc4c(c3)OCO4)nc2c1 | > 57 |
| CCON=C1C(C)(C)C(C)(C)C(C)(C)C1(C)C | > 57 |
| Cc1ccc(-c2nn(CC(C)(C)C)c3ncnc(N)c23)cc1 | > 57 |
| CN/C(=C\[N+](=O)[O-])NCCSCc1csc(CN(C)C)n1 | > 57 |
